Reference: PubChem BioAssay AID488922 (Johns Hopkins Ion Channel Center, 2010)
The whole screen tested about 310,000 compounds, of which about 3,800 (1.2%) were called active.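 The calls were made as follows: active = ratio B-score over 3 SD below the library mean, with starting fluorescence within 5 SD of its mean; inactive = the rest, inconclusive results apart.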 Many of the other results were omitted from the sample, so actives are more common in it than they were.

These compounds were tested against Potassium channel subfamily K member 9 (Homo sapiens) (UniProt Q9NPC2) (assay: KCNK9 potassium channel inhibitors, primary screen, HEK293 cells, thallium flux (AID 488922;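 as to B-score: negative B-score means less thallium flux so channel inhibition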)). Details: HEK293 KCNK9, FluxOR thallium flux fluorescence, at 10 µM; hits give low values.
Sequence of Potassium channel subfamily K member 9 (Homo sapiens) (Q9NPC2 whole entry, looked up): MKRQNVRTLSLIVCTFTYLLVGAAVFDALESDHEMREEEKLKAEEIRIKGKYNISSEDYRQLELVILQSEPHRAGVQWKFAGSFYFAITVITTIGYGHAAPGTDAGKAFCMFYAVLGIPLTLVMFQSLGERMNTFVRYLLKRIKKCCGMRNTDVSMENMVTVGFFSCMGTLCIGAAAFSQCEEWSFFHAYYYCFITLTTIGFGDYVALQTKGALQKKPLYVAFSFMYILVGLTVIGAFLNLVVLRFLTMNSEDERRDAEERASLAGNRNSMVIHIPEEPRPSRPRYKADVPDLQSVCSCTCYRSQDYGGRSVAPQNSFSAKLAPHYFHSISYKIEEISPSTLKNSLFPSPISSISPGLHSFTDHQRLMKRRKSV
With `COc1cccc(CN2CCNC(=O)C2CC(=O)N(C)CCc2ccccn2)c1` (configuration not stated) the B-score was “inactive”. In the case of `Cc1ccc(CSCC(=O)N(C)CC(=O)Nc2ccc(C)cc2)cc1`, the B-score is reported as “inactive”. With `COc1cccc2cc(C(C)N(CCCN3CCOCC3)C(=O)Nc3ccc(Cl)cc3)oc12` (configuration not stated) the B-score was -9.66 (active). In the case of `Cc1nc2ccccc2nc1N/N=C/c1ccc(O)cc1O`, the B-score is reported as “inactive”. In the case of `Cc1ccc(C2=NN(C)c3nc4ccccc4n3C2)cc1`, the B-score is reported as -8.17 (active). In the case of `COc1ccc(NC(=O)CN(C)CC(=O)Nc2cccc(C(F)(F)F)c2)cc1`, the B-score is reported as -11.5 (active). `COc1ccccc1/C=C/C(=O)NC1CC2CCC1C2` (configuration not stated) was tested, and the B-score was “inactive”. `COC(=O)c1cn(CC(=O)NCc2cccs2)c2ccccc12` was tested, and the B-score was “inactive”. For `CCOC(=O)c1[nH]c(C)c(C(=O)OCC(=O)N2c3ccccc3CC2C)c1C` (configuration not stated), the B-score was “inactive”. In the case of `COc1ccc(OCCCC(=O)NCCc2ccccc2)cc1`, the B-score is reported as “inactive”. `CC(C)(C)c1ccc(CN2C(=O)c3ccccc3S2(=O)=O)cc1` was tested, and the B-score was “inactive”. `O=S(=O)(Cc1nnnn1-c1ccc(Br)cc1)c1ccc(F)cc1` was tested, and the B-score was “inactive”. For `COc1ccc(CNc2ncnc3ccccc23)cc1`, the B-score was “inactive”. For `COc1ccc2[nH]c(C)c(CCN(Cc3cccs3)C(=S)Nc3ccccc3OC)c2c1`, the B-score was “inactive”. For `COc1ccccc1C(=O)NCc1nnc(SC(C)C(=O)Nc2nccs2)n1C` (configuration not stated), the B-score was “inactive”. For `O=S(=O)(NCC1CCCO1)c1cnc(Cl)c(Cl)c1` (configuration not stated), the B-score was “inactive”. In the case of `CC(C)CCNC(=O)CN(C(=O)Cn1nnc(-c2ccc(F)cc2)n1)C1CCCC1`, the B-score is reported as “inactive”. `O=C(NN1C(=O)C2C3C=CC(O3)C2C1=O)c1ccccc1` (configuration not stated) was tested, and the B-score was “inactive”. `O=C(Nc1ccc(S(=O)(=O)Nc2ccccn2)cc1)c1ccccc1` was tested, and the B-score was “inactive”. `O=C(CSc1ccc(-c2ccco2)nn1)Nc1cccc(F)c1` was tested, and the B-score was “inactive”. With `CC(C)(C)c1ccc(C(=O)NCc2ccco2)cc1` the B-score was “inactive”. For `CCC/C=C(\CCC)C(NC(=O)Cc1ccccc1)c1ccc(C(=O)OC)cc1` (configuration not stated), the B-score was -13.9 (active). In the case of `CCOc1ncccc1C(=O)OCC(=O)NC1CC1`, the B-score is reported as “inactive”. For `COc1cc(C(O)c2nc3ccccc3n2C)cc(OC)c1OC` (configuration not stated), the B-score was “inactive”. `CC(C)CN(C(=O)COC(=O)c1ccc2ccccc2c1)c1c(N)n(Cc2ccccc2)c(=O)[nH]c1=O` was tested, and the B-score was “inactive”. For `CN1CC(=O)N=C1N`, the B-score was “inactive”. `N#Cc1ccc(C(c2nnnn2CCc2ccccc2)N2CCCCCC2)cc1` (configuration not stated) was tested, and the B-score was -7.47 (active).
